Screening results deposited in PubChem BioAssay by several laboratories.
RN4220 kill: S. aureus RN4220 growth inhibition. OD600, 16 h. inhibition, % (test concentration not listed). 330,000 tested, 0.33% active; in the data active means inhibition above about 85%;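 further: plate controls were untreated cells for no effect and reference antibiotic for full effect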
Mtb hypoxia rep: Mtb hypoxia fluorescent reporter inhibition; fluorescence inhibition, % (concentration not given with the values); M. tuberculosis hypoxia-regulated fluorescent reporter, fluorescence; 300,000 tested, 0.1% active; in the data active means fluorescence inhibition mostly above about 23%, no sharp cut-off; inactive means mostly below about 17%
SSB-PriA inh: inhibitors of Klebsiella pneumoniae PriA binding to SSB C-terminal tail. 430,000 tested, 0.6% active. AlphaScreen SSBct-PriA binding, biotinylated peptide. inhibition, % at 33 µM; in the data active means inhibition mostly above about 37%, no sharp cut-off; inactive means mostly below about 20%;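 further: plate controls were negative control peptide for no effect and reference peptide for full effect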
Mtb betalactam: beta-lactam sensitization of Mtb H37Rv. M. tuberculosis H37Rv growth with meropenem, percent inhibition. 330,000 tested, 0.27% active. inhibition, % at 25 µM; call rule not given here;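 further: growth measured after seven days incubation then overnight dye step; 0% = bacteria only wells and 100% = bacteria with antibiotic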
Sa ugtP lethal: compounds lethal to S. aureus RN4220 ugtP deletion mutant; OD600 growth, 16 h; growth inhibition, % (test concentration not listed); AID 1259309; 330,000 tested, 0.54% active; in the data active means growth inhibition above about 68%;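 further: plate controls were untreated wells for no effect and antibiotic for full effect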
An asterisk follows results filed as active; ? = inconclusive; · = not tested or not shown; + = active, no number; ! = a repeat was not active. A selection: hits, their analogues and other compounds. The true share with any hit is near 1%.

SMILES	RN4220 kill	Mtb hypoxia rep	SSB-PriA inh	Mtb betalactam	Sa ugtP lethal
COc1ccc(C(=O)NN=C(C)c2ccccn2)cc1OC	·	·	83.3*	·	·
O=C1C(SCCO)=C(SCCO)C(=O)c2ccccc21	·	·	101.3*	100.4	·
CCN1/C(=C2\SC(=S)N(Cc3ccccc3)C2=O)Sc2ccccc21	-3.3	-4.7	0.4	13.9	-7.2
COc1ccc(OCC(=O)N/N=C/c2cccc3cccnc23)cc1	·	·	·	68.0	·
O=C(CN1CCCC1)Nc1sc2c(c1C(=O)Nc1ccc(Br)cc1)CCC2	·	·	75.5*	?	·
Cc1nc(Oc2cccc(C(F)(F)F)c2)c2c3c(sc2n1)CCCC3	·	·	-1.0	·	·
CCN(CC)c1ccc(/C=C/c2ccc3ccc(OC)cc3[n+]2CC)cc1	99.9*	·	-1.1	91.6	98.7*
O=C(Cn1nc(-c2nn(CC(=O)c3ccccc3)c3[n+]2CCCCC3)[n+]2c1CCCCC2)c1ccccc1	1.6	13.9	-9.7	-0.5	5.7
COC(=O)c1c(NC(=O)C2CCCN2S(=O)(=O)c2ccc(Cl)cc2)sc2c1CCCC2 (stereo not given)	·	·	4.0	·	·
COc1ccccc1CNC(=O)Nc1cccs1	53.1	4.1	3.6	-3.6	26.4
CCCC(=O)NC(c1cccs1)c1cc([N+](=O)[O-])c2cccnc2c1O (stereo not given)	79.5	14.6	29.2	-2.7	91.4*
COc1ccc(OC)c(C(=O)Nc2nc(-c3ccccn3)cs2)c1	·	·	-5.0	·	·
O=S(=O)(Nc1nc2ccccc2s1)c1ccc(Br)cc1	·	·	-12.0	·	·
O=C(NN=Cc1cc([N+](=O)[O-])ccc1O)c1ccc2c(c1)OCCO2	90.5*	6.1	-5.3	·	68.2
Cc1ccccc1NC(=O)Cn1nc2ncccn2c1=O	·	·	-12.0	·	·
c1ccc2c3c([nH]c2c1)-c1[nH]ncc1CC3	-3.3	-6.1	6.2	49.4	-20.1
COc1ccc(OC)c([C@@H]2C(=C(O)c3ccc(F)cc3)C(=O)C(=O)N2CCCN(C)C)c1	·	·	-12.0	·	·
CC[n+]1c(/C=C/c2ccc(N(C)C)cc2)ccc2ccccc21	98.2*	10.5	14.7	90.4	96.1*
O=C(Nc1nc(-c2nc3ccccc3s2)cs1)c1ccc(Br)s1	·	·	-4.0	·	·
Cc1cccc(NCc2ccc(O)c3ncccc23)c1C	1.4	0.4	59.7*	-5.3	-2.2
O=c1[nH]c2ccc(Br)cc2c(-c2ccccc2)c1N1CCOCC1	-2.0	-4.7	-14.5	-2.8	-14.7
Cc1ccc(Nc2c(-c3ccccn3)nc3ccc(C)cn23)cc1	100.1*	·	-14.1	98.2	95.0*
COC(=O)N=Nc1c(O)[nH]c2ccc(Br)cc12	4.9	10.4	-9.9	-1.9	9.0
COc1ccc(NC2=Nc3cccc4cccc2c34)cc1OC	0.5	-3.3	16.6	0.9	-10.0
COc1ccc(C(=O)NCCc2ccsc2)cc1F	·	·	-6.0	·	·
SMILES	RN4220 kill	Mtb hypoxia rep	SSB-PriA inh	Mtb betalactam	Sa ugtP lethal
CSC(=S)NN=C(C)c1cccc(C)n1	·	·	55.3*	·	·
S=C(NCCc1ccc(Cl)cc1)Nc1ccc(Cl)cc1Cl	100.3*	1.7	-26.4	12.7	98.7*
COc1ccccc1C(=O)Nc1nnc(-c2ccccc2)s1	0.4	-3.7	11.0	13.1	-23.2
CC(=O)Nc1ccc(NC(=O)COc2cccc3c2OC(C)(C)C3)cc1	3.5	16.6	4.1	0.7	9.7
C=CCN1C(=O)C(C)(C)COc2cc(NS(=O)(=O)c3ccc(C)s3)ccc21	·	·	-9.0	·	·
O=C(/C=C/c1ccc(S(=O)(=O)N2CCOCC2)cc1)NCCc1ccc(C(F)(F)F)cc1	-0.7	24.5*	-7.3	-3.2	3.0
Fc1ccc(N2CCN(C3=Nc4cccc5cccc3c45)CC2)cc1	8.7	13.7	43.6*	88.2	-4.0
CCCCOC(=O)c1ccc(NC(=S)N2CCN(c3ncc4c(=O)c(C(=O)O)cn(CC)c4n3)CC2)cc1	100.6*	2.3	-9.7	77.7	100.5*
Cc1oc(-c2cccs2)nc1CSCC(=O)N1CCC2(CC1)OCCO2	3.7	+	-2.5	-10.5	6.9
COC(=O)c1ccc(-c2csc(NC(=O)COc3ccccc3F)n2)cc1	·	·	-2.0	·	·
O=C(c1ccco1)N1CCCc2ccc(NS(=O)(=O)c3ccccc3[N+](=O)[O-])cc21	·	·	6.0	·	·
COc1cc(NC(=O)c2ccccc2Cl)c2ncccc2c1	-5.6	11.2	-71.1	11.7	-3.2
Oc1c(N=Nc2ccccn2)ccc2ccccc12	-3.0	-74.4	49.1*	12.6	-4.0
CC(=O)c1ccc(C)cc1OC(=O)c1cccc(F)c1	8.4	2.8	-11.1	-3.7	7.5
O=C(Nc1cnn(CC2COc3ccccc3O2)c1)C1CC(=O)N(c2ccc(F)cc2)C1 (stereo not given)	·	·	-7.0	·	·
COC(=O)c1ccc(NC(=O)CSc2ccc3nnc(-c4ccccn4)n3n2)cc1	·	·	-13.0	·	·
O=C(NCc1ccnc(N2CCCCC2)n1)c1ccccc1F	·	·	-12.0	·	·
C(C#CCCCCCCCCC[n+]1ccccc1)#CCCCCCCCCC[n+]1ccccc1	100.2*	·	-2.3	100.0	100.6*
O=C(Nc1cc(-n2cccn2)ncn1)c1ccc(=O)n(Cc2cccc(F)c2)n1	·	·	-36.0	·	·
Cc1oncc1C(=O)NCC1CCN(C(=O)c2ccoc2)CC1	·	·	2.0	·	·
Nc1ccc(N2CCCCC2)cc1N1CCCCC1	30.5	·	63.1*	90.7	-8.0
COc1ccc(OC)c(N2CCN(CC(=O)NCCc3ccncc3)C2=O)c1	·	·	-11.0	·	·
O=C(NN=Cc1ccc([N+](=O)[O-])cc1)c1ccncc1	-1.0	11.0	-6.5	·	5.6
O=c1nc2scc(-c3ccccc3)n2c2ccccc12	-5.6	0.8	-23.0	3.6	91.3*
COC1=CC(=O)C(O)=C(CCCCCCC/C=C/CCCCCCCC2=C(O)C(=O)C=C(OC)C2=O)C1=O	·	·	·	-1.2	·
SMILES	RN4220 kill	Mtb hypoxia rep	SSB-PriA inh	Mtb betalactam	Sa ugtP lethal
CN(C)CCCN(C(=O)c1cc2c(ccc3ccccc32)oc1=O)c1nc2cc3c(cc2s1)OCCO3	·	·	66.0*	·	·
O=C(CCCOc1ccc(Cl)cc1Cl)Nc1ccccc1C(=O)O	25.4	33.8*	2.5	10.7	22.5
COCC(=O)Nc1ccc(Nc2ccc(-n3cccn3)nn2)cc1	·	·	83.0*	·	·
CC(=O)NNC(=O)c1[nH]c2ccc(Cl)cc2c1-c1ccccc1	4.8	-7.0	2.0	-3.5	-9.5
COc1cc(N=Nc2ccccc2C(=O)O)ccc1O	4.4	48.4*	-6.6	5.4	0.0
CCOC(=O)c1sc(NC(=O)Nc2cccc(Cl)c2)cc1C	92.3*	-2.9	2.5	7.2	88.5*
COc1ccc(OC)c2sc(N(Cc3ccccn3)C(=O)Cc3ccc(F)cc3)nc12	·	·	-3.0	·	·
CCN(c1ccccc1)S(=O)(=O)c1ccc(NC(=O)c2oc3ccc(C)cc3c2C)cc1	·	·	-5.0	·	·
O=[N+]([O-])c1cc(S(=O)(=O)c2ccc(N3CCCCC3)c([N+](=O)[O-])c2)ccc1N1CCCCC1	4.5	7.0	42.0*	-1.7	-1.5
CN(C)CCCN(C(=O)c1cc2cc([N+](=O)[O-])ccc2s1)c1nc2cc3c(cc2s1)OCCO3	·	·	46.0*!	-1.5	·
O=C(COc1ccc(F)cc1)NN=Cc1cccc2cccnc12	-2.1	2.0	11.0	·	-5.1
CC(=NNC(=S)NCCc1ccccc1)c1ccc(Cl)cc1Cl	1.1	11.8	-1.4	·	90.4*
COC(=O)c1ccc(C(=O)NCC2CCN(c3nccnc3C#N)CC2)cc1	·	·	-15.0	·	·
O=C(COc1ccccc1F)N1CCC(c2nnc(C3CC3)o2)CC1	·	·	-13.0	·	·
c1ccc(-c2ccccn2)nc1	7.0	5.4	7.2	0.3	-1.2
COC(=O)c1ccc(-c2ccco2)n1Cc1ccccc1Cl	-1.4	13.2	-4.4	-0.5	85.3*
O=C(Nc1nc(-c2cc(Cl)sc2Cl)cs1)c1ccc(Br)s1	9.4	0.8	43.6*!	3.0	2.0
O=C(NCCN1Cc2cc(Cl)ccc2OCC1=O)c1cnccn1	·	·	50.0*	·	·
